Test [1] can be described thus: NCI Yeast Anticancer Drug Screen. Data for the rad50 strain (AID 155).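 Note: 0% = growth of vehicle-only cultures of the same strain.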 The conditions noted are these: S. cerevisiae rad50 strain growth inhibition, stronger effect = higher value. Summed up:
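Cells are treated with compound, grown, and their growth is then scored against vehicle-only cultures of the same repair-deficient yeast strain.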

The nature of test [2]: NCI Yeast Anticancer Drug Screen. Data for the mec2-1 strain (AID 157). The conditions noted are these: S. cerevisiae mec2-1 strain, stronger effect = higher value. In a few lines:
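Compounds were applied to mec2-1 yeast cells. Their growth was then compared with that of vehicle-treated cultures to give growth inhibition.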

Test [3] is described as follows: NCI Yeast Anticancer Drug Screen. Data for the sgs1 mgt1 strain (AID 161).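 Note: 0% = growth of cultures given vehicle only.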 The conditions noted are these: S. cerevisiae sgs1 mgt1 strain, stronger effect = higher value. In a few lines:
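This yeast growth screen uses a strain with defined DNA-repair lesions; compound-treated growth is compared with vehicle-treated growth.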

A short description of test [4]: NCI Yeast Anticancer Drug Screen. Data for the cln2 rad14 strain (AID 165).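 Note: 0% = growth equal to vehicle treated cultures.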 The conditions noted are these: S. cerevisiae cln2 rad14 strain, stronger effect = higher value. Summed up: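 Strain: cln2 rad14 yeast, altered in cell cycle control and DNA damage repair. Read-out: growth inhibition vs vehicle.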
A short description of test [5]: NCI Yeast Anticancer Drug Screen. Data for the bub3 strain (AID 167). Conditions: S. cerevisiae bub3 mutant strain, stronger effect = higher value. Summed up:
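Part of a panel of yeast mutants defective in DNA damage repair or cell cycle regulation. Each strain is grown with compound, and inhibition is calculated relative to solvent-treated cultures.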

Test [6] is described as follows: NCI Yeast Anticancer Drug Screen. Data for the mlh1 rad18 strain (AID 175). Conditions: S. cerevisiae mlh1 rad18 strain growth inhibition, stronger effect = higher value. In a few lines: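 A repair-deficient yeast strain is exposed to test compound, and growth is scored relative to vehicle-treated controls.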
Setting [7] is: at 5.0 µM (retest, dose inferred, filed as 0.5).
The mark [8] stands for this setting: at 50.0 µM (retest, dose inferred, filed as 5.0).

The structures appear in SMILES notation. About 79,000 compounds went through this panel and 15% of them were active in at least one assay; those are over-represented in the sample as a whole. Values without a mark were called inactive. The source made the active and inactive calls. Cut-off read from the data, not from the text of the source: active = growth inhibition above about 70%; inactive = the rest.

For the molecule `O=C(O)CCC(O)=C1S(=O)(=O)OCCOS1(=O)=O`, the growth inhibition in test [1] (setting [7]) is -21%; in test [1] (setting [8]), 16%; in test [1] (at 50.0 µM) it was 36%; in test [2] (setting [7]), -8%; in test [2] (setting [8]), 10%; in test [2] (at 50.0 µM), 4.25%. The growth inhibition in test [3] (setting [7]) is -16%; in test [3] (setting [8]), -3%; in test [3] (at 50.0 µM) it was -1.5%; in test [4] (setting [7]), -42%; in test [4] (setting [8]), -30%; in test [4] (at 50.0 µM) it was 47.7%. The growth inhibition in test [5] (setting [7]) is -18%; in test [5] (setting [8]), 3%; in test [5] (at 50.0 µM) it was 15.7%; in test [6] (setting [7]), -17%; in test [6] (setting [8]), -28%; in test [6] (at 50.0 µM), 8.3%.
As for `Cc1c(-c2ccccc2)ccnc1/C=N/NC(=S)Nc1ccc(N(C)C)cc1`, the growth inhibition in test [1] (setting [7]) was 48%; in test [1] (setting [8]), 94% (active); in test [1] (at 50.0 µM), 74.8% (active); in test [2] (setting [7]), 38%; in test [2] (setting [8]) it was 96% (active); in test [2] (at 50.0 µM), 76.7% (active). Moreover, the growth inhibition was 49% in test [3] (setting [7]); 93% (active) in test [3] (setting [8]); 70% (active) in test [3] (at 50.0 µM); 43% in test [4] (setting [7]); 91% (active) in test [4] (setting [8]); 60.6% in test [4] (at 50.0 µM). The growth inhibition was 59% in test [5] (setting [7]); 94% (active) in test [5] (setting [8]); 81.7% (active) in test [5] (at 50.0 µM); 36% in test [6] (setting [7]); 93% (active) in test [6] (setting [8]); 79.6% (active) in test [6] (at 50.0 µM).
Consider `CC(C)SC(=S)Nc1cc(Cl)c(Cl)cc1Cl`, for which the growth inhibition is 7% in test [1] (setting [7]); 85% (active) in test [1] (setting [8]); 99.5% (active) in test [1] (at 50.0 µM); 6% in test [2] (setting [7]); 86% (active) in test [2] (setting [8]); 99.5% (active) in test [2] (at 50.0 µM). For the same molecule, the growth inhibition was 10% in test [3] (setting [7]); 98% (active) in test [3] (setting [8]); 99.5% (active) in test [3] (at 50.0 µM); -14% in test [4] (setting [7]); 91% (active) in test [4] (setting [8]); 99.3% (active) in test [4] (at 50.0 µM). Also, the growth inhibition was -4% in test [5] (setting [7]); 49% in test [5] (setting [8]); 98.9% (active) in test [5] (at 50.0 µM); 1% in test [6] (setting [7]); 92% (active) in test [6] (setting [8]); 99.3% (active) in test [6] (at 50.0 µM).
In the case of `C=CCNCCC1CCCCCC1`, the growth inhibition in test [1] (setting [7]) is 7%; in test [1] (setting [8]), 97% (active); in test [1] (at 50.0 µM), 96.6% (active); in test [2] (setting [7]), 6%; in test [2] (setting [8]), 97% (active); in test [2] (at 50.0 µM), 97.5% (active). The growth inhibition was 7% in test [3] (setting [7]); 98% (active) in test [3] (setting [8]); 49.1% in test [3] (at 50.0 µM); 5% in test [4] (setting [7]); 96% (active) in test [4] (setting [8]); 8.8% in test [4] (at 50.0 µM). For the same molecule, the growth inhibition in test [5] (setting [7]) was 7%; in test [5] (setting [8]), 97% (active); in test [5] (at 50.0 µM), 97.7% (active); in test [6] (setting [7]) it was 4%; in test [6] (setting [8]), 97% (active); in test [6] (at 50.0 µM) it was 96.5% (active).
Consider `NC1=NCN(C2OC(COCc3ccccc3)C(OCc3ccccc3)C2OCc2ccccc2)C(=O)N1` (stereo not given), for which the growth inhibition is 5% in test [1] (setting [7]); 57% in test [1] (setting [8]); 66.5% in test [1] (at 50.0 µM); 8% in test [2] (setting [7]); 28% in test [2] (setting [8]); 45.6% in test [2] (at 50.0 µM). For the same molecule, the growth inhibition in test [3] (setting [7]) was 5%; in test [3] (setting [8]) it was 59%; in test [3] (at 50.0 µM), 99.4% (active); in test [4] (setting [7]), -7%; in test [4] (setting [8]) it was 58%; in test [4] (at 50.0 µM), 80.2% (active). For the same molecule, the growth inhibition in test [5] (setting [7]) is -1%; in test [5] (setting [8]), 56%; in test [5] (at 50.0 µM), 98% (active); in test [6] (setting [7]), 1%; in test [6] (setting [8]), 86% (active); in test [6] (at 50.0 µM) it was 99% (active).
On to `CC1=C(C(=O)OC(C)C)C(c2ccccc2[N+](=O)[O-])C(C(=O)OC(CO[N+](=O)[O-])CO[N+](=O)[O-])=C(C)N1` (stereo not given), for which the growth inhibition in test [1] (setting [7]) was 17%; in test [1] (setting [8]), 24%; in test [1] (at 50.0 µM), 83.6% (active); in test [2] (setting [7]) it was 30%; in test [2] (setting [8]) it was 27%; in test [2] (at 50.0 µM), 87.7% (active). For the same molecule, the growth inhibition was -20% in test [3] (setting [7]); -8% in test [3] (setting [8]); 89.1% (active) in test [3] (at 50.0 µM); 2% in test [4] (setting [7]); 22% in test [4] (setting [8]); 83.9% (active) in test [4] (at 50.0 µM). For the same molecule, the growth inhibition was -5% in test [5] (setting [7]); 25% in test [5] (setting [8]); 87.2% (active) in test [5] (at 50.0 µM); 18% in test [6] (setting [7]); 19% in test [6] (setting [8]); 81.7% (active) in test [6] (at 50.0 µM).
`Clc1ccc(OCC2CO2)c(Cl)c1` (stereo not given): the growth inhibition was 43% in test [1] (setting [7]); 93% (active) in test [1] (setting [8]); 96.6% (active) in test [1] (at 50.0 µM); -17% in test [2] (setting [7]); 40% in test [2] (setting [8]); 91.5% (active) in test [2] (at 50.0 µM). The growth inhibition is 40% in test [3] (setting [7]); 82% (active) in test [3] (setting [8]); 92.2% (active) in test [3] (at 50.0 µM); 5% in test [4] (setting [7]); 40% in test [4] (setting [8]); 86.5% (active) in test [4] (at 50.0 µM). The growth inhibition in test [5] (setting [7]) is 6%; in test [5] (setting [8]), -7%; in test [5] (at 50.0 µM), 14.9%; in test [6] (setting [7]) it was 16%; in test [6] (setting [8]), 84% (active); in test [6] (at 50.0 µM), 96.8% (active).
For `Cc1sc(N=Nc2c(O)[nH]c3ccccc23)nc1-c1ccccc1`, the growth inhibition is 20% in test [1] (setting [7]); 31% in test [1] (setting [8]); -2% in test [1] (at 50.0 µM); 16% in test [2] (setting [7]); 27% in test [2] (setting [8]); -2.15% in test [2] (at 50.0 µM). For the same molecule, the growth inhibition in test [3] (setting [7]) is 17%; in test [3] (setting [8]), 30%; in test [3] (at 50.0 µM), 19.9%; in test [4] (setting [7]) it was 14%; in test [4] (setting [8]) it was 19%; in test [4] (at 50.0 µM), 13.7%. Besides, the growth inhibition in test [5] (setting [7]) is 24%; in test [5] (setting [8]), 60%; in test [5] (at 50.0 µM), -20.1%; in test [6] (setting [7]), 11%; in test [6] (setting [8]) it was 39%; in test [6] (at 50.0 µM) it was -26.4%.
With `CN(C)CC1CCc2ccc3ccccc3c2C1=O` (stereo not given), the growth inhibition in test [1] (setting [7]) was 9%; in test [1] (setting [8]), 34%; in test [1] (at 50.0 µM), 25.9%; in test [2] (setting [7]) it was -13%; in test [2] (setting [8]) it was 27%; in test [2] (at 50.0 µM), 31.6%. Also, the growth inhibition is 16% in test [3] (setting [7]); 48% in test [3] (setting [8]); 56.4% in test [3] (at 50.0 µM); 6% in test [4] (setting [7]); 29% in test [4] (setting [8]); 7.95% in test [4] (at 50.0 µM). Further, the growth inhibition in test [5] (setting [7]) is 10%; in test [5] (setting [8]), 63%; in test [5] (at 50.0 µM), 48.8%; in test [6] (setting [7]), 29%; in test [6] (setting [8]), 65%; in test [6] (at 50.0 µM), 15.4%.
On to `O=C(Oc1cc([N+](=O)[O-])ccc1Cl)Oc1cc([N+](=O)[O-])ccc1Cl`, for which the growth inhibition in test [1] (setting [7]) was -6%; in test [1] (setting [8]) it was 97% (active); in test [1] (at 50.0 µM) it was 97.5% (active); in test [2] (setting [7]), 0%; in test [2] (setting [8]) it was 99% (active); in test [2] (at 50.0 µM), 99.5% (active). The growth inhibition was -7% in test [3] (setting [7]); 99% (active) in test [3] (setting [8]); 98.6% (active) in test [3] (at 50.0 µM); 0% in test [4] (setting [7]); 98% (active) in test [4] (setting [8]); 97.9% (active) in test [4] (at 50.0 µM). Also, the growth inhibition was -9% in test [5] (setting [7]); 98% (active) in test [5] (setting [8]); 98.8% (active) in test [5] (at 50.0 µM); -5% in test [6] (setting [7]); 98% (active) in test [6] (setting [8]); 98.6% (active) in test [6] (at 50.0 µM).

(Values after PubChem BioAssay (NCI).)
